Several values for one entry are separate records, joined by “and”; a condition that tells them apart may be missing. Identical values can stand only once. The campaign covered roughly 420,000 compounds. About 50,000 (12%) were called active. Entries that show only a call come without a potency. Inconclusive results (about 26%) are left out. Only a selection was taken, and actives are over-represented in it overall. Unmarked numbers belong to inactive results. Calls come from the whole dose curve; as a rule, active = well fitted inhibition curve with a large enough effect; inconclusive = small, poorly fitted or top-dose-only effect; inactive = flat fitted curve, though single readings scatter.
assay: qHTS for Inhibitors of human tyrosyl-DNA phosphodiesterase 1 (TDP1): qHTS in cells in presence of CPT; conditions: chicken DT40 Tdp1-/-;hTDP1 cells + 20 nM CPT, ATP luminescence, 48 h; series mostly up to 46.2 µM; note: nearly all actives have a fitted effect of over 55% in size
Summary of the method: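 Chicken DT40 Tdp1-/- cells complemented with human TDP1, 400 cells/well, exposed to compounds plus 20 nM camptothecin for at least 48 h at 37 C; viability read as ATP content by CellTiter-Glo luminescence.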
Potency is the fitted concentration of half-maximal effect.

SMILES	Potency	activity change, negative = growth inhibition
COc1ccc(CCn2c(O)c(C=NC3CC3)c(=O)[nH]c2=O)cc1OC	inactive	
COc1cc(C(=O)N2Cc3ccc(Br)cc3-n3nncc3C2)cc(OC)c1OC	inactive	
COC(=O)C1=C(c2ccc(Cl)c(C(F)(F)F)c2)C[C@@H]2CC[C@H]1N2C(=O)NC1CC1	14.6 µM (active)	
CCOP(=O)(OCC)C(NC(=O)c1ccc(OC)cc1)C(Cl)(Cl)Cl (stereo not given)	inactive	
COc1ccccc1C1=NCc2nnc(CSC)n2-c2ccc(Cl)cc21	inactive	
O=C(OCCN1CCOCC1)C1(c2ccccc2)CCCC1	inactive	
CC(=NCC1CCCO1)c1c(O)n(-c2ccccc2)c(=O)[nH]c1=O (stereo not given)	inactive	
COc1cc([C@@H]2c3cc4c(cc3[C@H](OC(C)=O)[C@H]3COC(=O)[C@H]23)OCO4)cc(OC)c1OC	0.0794 µM (active)	
C[C@@H]1C[C@@H]2O[C@H]2/C=C\C=C\C(=O)Cc2c(Cl)c(O)cc(O)c2C(=O)O1	0.0411 µM (active)	
O=C1C2CCN(CC2)C1(CO)CO	2.66 µM (active)	
Clc1ccc([C@@H]2C[C@H]3CC[C@@H]2N3)cn1	inactive	
O=C(N/N=C/c1c(O)n(C2CC2)c(=S)[nH]c1=O)c1ccccc1Cl	inactive	
Oc1ccc2c3c1OC1[C@H](O)CC[C@@]4(O)[C@@H](C2)N(CC2CC2)CC[C@]314 (stereo not given in full)	inactive	
COc1cccc(-c2nc3ccc(N4CCN(C)CC4)cc3[nH]2)c1	inactive	
COc1ccc2c(c1O)-c1cccc3c1[C@@H](C2)N(C)CC3	inactive	
NCCc1ccc(S(=O)(=O)F)cc1	inactive	
CN1CCN(/N=C/c2c[nH]c3ccccc23)CC1	inactive	
c1ccc2c(c1)[I+]c1ccccc1-2	33.5 nM (active) and 15.8 nM (active) and 79.4 nM (active)	
c1ccc(CCCCN2CCC(c3ccccc3)CC2)cc1	16.8 µM (active) and 23.1 µM (active)	
COC12CC[C@@]3(C[C@@H]1C(C)(O)C(C)(C)C)[C@H]1Cc4ccc(O)c5c4[C@@]3(CCN1CC1CC1)[C@H]2O5 (stereo not given in full)	24.1 µM (active)	
O=c1[nH]c(=O)n(CCc2ccc(F)cc2)c(O)c1/C=N/N1CCCCC1	inactive	
COC(=O)C1=C(c2ccccc2)C[C@@H]2CC[C@H]1N2C(=O)N1CCCCC1	5.8 µM (active)	

SMILES	Potency	activity change, negative = growth inhibition
C=CCSSCC=C	inactive	
c1cncc(CNC2=NCCC2)c1	inactive	
COC(=O)[C@@]12C[C@@H](CC(=O)NCc3cccc(C(F)(F)F)c3)C(=O)N(Cc3ccco3)C1=CCC(C)(C)C2	20.6 µM (active)	
N[C@H](C(=O)O)c1cc(=O)[nH]o1	inactive	
CN1CCN(C(=O)O[C@@H]2c3nccnc3C(=O)N2c2ccc(Cl)cn2)CC1	inactive	
Cc1cc(C(=O)OCC(=O)Nc2c(F)cccc2F)c(C)n1C1CC1	inactive	
CC1N=C(N)OC1c1ccccc1 (stereo not given)	inactive	
Cc1nc2ccccc2c(=O)n1-c1ccc(Cl)cc1Cl	13 µM (active)	
c1cncc(CNCCc2c[nH]c3ccccc23)c1	inactive	
COC(=O)[C@@H]1C(OC(=O)c2ccccc2)CC2CCC1N2C (stereo not given in full)	inactive	
C1CC[C@H]([C@@]23C[C@H](C[C@H]4CCCN[C@H]42)[C@@H]2CCCCN2C3)NC1		-5.16% [at 9.04 µM]
Cc1cccc2c3c(ccc12)C1=C(C(=O)C3=O)C(C)CO1 (stereo not given)	4.11 µM (active)	
CC(=O)Nc1ccc(C(=O)C(Cc2ccccc2)N(C)C)cc1 (stereo not given)	inactive	
CCOC(=O)CNC(=O)N1Cc2cc(N3CCCCC3)ccc2-n2nncc2C1	inactive	
Cc1cccc(-n2c(C)nc3cc(C(=O)N4CCC5(CC4)OCCO5)ccc32)c1	20.6 µM (active)	
O=c1[nH]c2ccccc2n1C1CCN(C(c2ccccc2)c2nnnn2Cc2ccccc2)CC1 (stereo not given)	18.4 µM (active)	
NCC(O)c1ccc(O)cc1 (stereo not given)	inactive	
CCNc1nc2[nH]c(=O)c3c(c2s1)OC(N)=C(C#N)C3c1cccs1 (stereo not given)	inactive	
COC(=O)C1=C(c2c(C)noc2C)C[C@@H]2CC[C@H]1N2C(=O)NCc1ccc2c(c1)OCO2	inactive	
O=C(COc1ccccc1Cl)Nc1ccc2nc(SCC(=O)N3CCCC3)sc2c1	20.6 µM (active)	
COc1ccc2[nH]cc(CCNCc3ccc(Br)cc3)c2c1	13 µM (active)	
CC(C)c1ccc(OCC(=O)N2CCCN(C)CC2)cc1	inactive	

SMILES	Potency	activity change, negative = growth inhibition
CC(C)c1ccc(OCC(=O)N2CCN(C)CC2)c(Br)c1	inactive	
CC(C)Nc1nc(Cl)nc(NC(C)C)n1	inactive	
CC(C(=O)Nc1ccc(Cl)cc1Cl)N1CC=C(c2ccccc2)CC1 (stereo not given)	inactive	
O=C(N/N=C/c1c(O)n(C2CC2)c(=S)[nH]c1=O)c1ccccc1	inactive	
COC(=O)C1=C(c2cc3ccccc3s2)C[C@@H]2CC[C@H]1N2C(=O)NC(C)C	23.1 µM (active)	
CC(=NC1CCN(Cc2ccccc2)CC1)c1c(O)n(C)c(=O)n(C)c1=O	inactive	
COC(=O)C1=C(c2ccccc2)C[C@@H]2CC[C@H]1N2C(=O)NCc1ccco1	inactive	
O=c1c2ccccc2[nH]c(=S)n1-c1cccc(Cl)c1	inactive	
CN(C)C(=O)NC(O)C(Cl)(Cl)Cl (stereo not given)	inactive	
CC12CCC3C(CCC4CC(=O)CCC43C)C1CC(=NO)C2=O (stereo not given)	inactive	
CC(C)c1ccc(-n2c(O)c(/C=N/N3CCOCC3)c(=O)[nH]c2=S)cc1	inactive	
COc1ccc(-c2cc(NC=O)c3ncc(-c4cc(OC)c(OC)c(OC)c4)n3c2)c(OC)c1	0.58 µM (active)	
Cc1c(Oc2cc(NN3CCCCC3)c([N+](=O)[O-])cc2[N+](=O)[O-])cccc1[N+](=O)[O-]	inactive	
CC(C)CN1CCN(Cc2ccccc2C(F)(F)F)CC1CCO (stereo not given)	inactive	
Cc1cc(OCc2cc(C(=O)O)oc2C)c2c3c(c(=O)oc2c1)CCCC3	inactive	
CC(=O)c1ccc(S(=O)(=O)N2CCN(c3nc4c(C)c(C)ccc4cc3C#N)CC2)cc1	7.08 µM (active)	
Cn1c(O)c(C=NCCN2CCNCC2)c(=O)n(C)c1=O	inactive	
O=C1NC(=O)C(Cc2ccccc2)C(=O)N1	inactive	
N=c1ccccn1Cc1ccccc1	inactive	
CC12CN3CC(C)(CN(C1)C3c1cccs1)C2 (stereo not given)	inactive	
CN(C)C(=O)Oc1ccc(NC(=O)N2CCOCC2)cc1	inactive	
C[N+]1(C)CCOC(O)(c2ccc(-c3ccc(C4(O)C[N+](C)(C)CCO4)cc3)cc2)C1 (stereo not given)	inactive	

SMILES	Potency	activity change, negative = growth inhibition
COC(=O)C1=C(c2ccc(F)cc2OCc2ccccc2)C[C@@H]2CC[C@H]1N2C(=O)NCc1ccc(OC)c(OC)c1	18.4 µM (active)	
NS(=O)(=O)c1ccc(CCNC(=O)c2ccc(Cl)c(S(=O)(=O)N3CCCCCC3)c2)cc1	20.6 µM (active)	
Cc1ccccc1N1C(=O)NC(=O)/C(=C\c2cc(C)n(C)c2C)C1=O	inactive	
CCOC(=O)c1c(C)c(C(=O)N2CCC3(CC2)OCCO3)c(C)n1CC	inactive	
COc1c(O)ccc2c1-c1c3c(cc4c1C(C2)N(C)CC4)OCO3 (stereo not given)	inactive	
CCOC(=O)C(O)(c1ccc(N=Cc2ccccc2O)c(C)c1)C(F)(F)F (stereo not given)	inactive	
COc1cc(C(c2c(O)c3ccccc3oc2=O)c2c(C)n(C)n(-c3ccccc3)c2=O)ccc1O (stereo not given)	inactive	
CN1[C@@H]2CC[C@H]1CC(OC(=O)c1cc(Cl)cc(Cl)c1)C2 (stereo not given in full)	18.8 µM (active)	
COc1ccc(NC(=O)N2CCC3(CC2)OCCO3)c(OC)c1	inactive	
CCC(C)n1c(O)c(/C=N/Nc2nc3c(c(=O)n(C)c(=O)n3C)n2C)c(=O)[nH]c1=S (stereo not given)	inactive	
Cc1nc2ccc(N3CCN(C)CC3)cc2nc1C	inactive	
O=C(COC(=O)Cc1ccccc1)Nc1ccc(F)cc1	inactive	
CCC1(C)CC(CCNCc2ccc(N(C)C)cc2)(c2ccc(F)cc2)CCO1 (stereo not given)	16.4 µM (active)	
Cn1c(O)c(C=NCCCC(=O)O)c(=O)n(C)c1=O	inactive	
CC(=O)c1c(O)n(C2CCCCCC2)c(=O)[nH]c1=O	18.4 µM (active)	
N#CC(C#N)=Cc1cc(O)c(O)c([N+](=O)[O-])c1	inactive	
N#CC1=C(N)Oc2c(c(=O)oc3ccccc23)C1c1ccccc1OC(=O)c1cccs1 (stereo not given)	18.4 µM (active)	
COC1=CC=C2[C@H]3Cc4ccc(OC)c5c4[C@@]2(CCN3C)C1O5 (stereo not given in full)	inactive	
CC1CC=CCC12C(=O)NC(=S)NC2=O (stereo not given)	inactive	
